# Out of some 16,000 compounds screened, about 2,600 (16%) were called active. Not shown: some 20% with an inconclusive outcome. These entries were drawn from the full list. A number with no mark means an inactive call. Calls follow the shape of the dose curve; as a rule, active = well fitted curve in the direction sought with a large enough effect; inconclusive = small, poorly fitted or top-dose-only effect, or effect the other way; inactive = no such curve, though single readings can be large or run the other way.
# Target: Cytochrome P450 2D6 (Homo sapiens) (UniProt P10635)
# Test: Cytochrome panel assay with activity outcomes
# Conditions: recombinant CYP, pro-luciferin dealkylation, luminescence, p450-cyp2d6; series mostly up to 57.1 µM; activity, negative = inhibition: at the top concentration
# % is scaled to controls: 0 for no effect and ±100 for the full control effect.
# Cytochrome P450 2D6 (Homo sapiens), sequence (P10635 whole entry, looked up): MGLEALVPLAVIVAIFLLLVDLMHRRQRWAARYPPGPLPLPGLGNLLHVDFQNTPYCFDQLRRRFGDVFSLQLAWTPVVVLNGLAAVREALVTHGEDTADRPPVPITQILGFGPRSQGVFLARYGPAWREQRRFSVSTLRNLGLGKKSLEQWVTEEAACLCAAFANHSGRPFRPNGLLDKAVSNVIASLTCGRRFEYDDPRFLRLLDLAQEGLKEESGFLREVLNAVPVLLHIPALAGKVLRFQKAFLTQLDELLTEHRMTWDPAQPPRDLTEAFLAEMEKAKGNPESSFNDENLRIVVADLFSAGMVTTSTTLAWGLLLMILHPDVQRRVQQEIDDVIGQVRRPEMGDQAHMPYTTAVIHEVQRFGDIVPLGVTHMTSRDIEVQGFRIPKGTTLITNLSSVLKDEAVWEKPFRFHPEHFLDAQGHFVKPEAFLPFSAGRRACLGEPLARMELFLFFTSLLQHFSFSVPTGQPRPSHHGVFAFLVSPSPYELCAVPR
SMILES,"activity, negative = inhibition",AC50
O=[N+]([O-])c1ccc(C=Nc2ccc(Cl)cc2Cl)s1,-27.5%,–
O=C(Nc1ccc(Cl)cc1)c1cnc(-c2ccccc2)nc1-c1ccccc1,14.6%,–
Cc1cc(C)c(S(=O)(=O)Nc2cccc(C(F)(F)F)c2)c(C)c1,-1.42%,–
COCCNc1nc(SCc2ccccc2)nc2sc3c(c12)CCC3,-18.8%,–
O=C(Nc1nc2ccccc2n1CCN1CCCCC1)C1CCCCC1,–,4.47 µM (active)
COc1ccc(C2C(=O)N(C3CCCCCC3)CC(=O)N2Cc2ccccc2)cc1OC (stereo unspecified),-2.33%,–
COC(=O)N1CCC2(CC1)CN(C(=O)Nc1ccccc1)C2,-7.42%,–
Cc1cc2ccc(OC(=O)c3ccc(N=C(N)N)cc3)cc2oc1=O,-7.56% [at 11.4 µM],–
N=C(N)SCc1ccc(Cl)cc1Cl (tested in a mixture with another compound),–,3.16 µM (active)
Cc1nc2ccccn2c1/C(O)=C1\C(=O)C(=O)N(CCN2CCOCC2)C1c1cccnc1 (stereo unspecified),2.67%,–
O=C(CCc1nc(-c2ccccc2)c(-c2ccccc2)o1)OCc1ccc(Cl)cc1,-26.9%,–
CCc1cc2c(=O)c(-c3nc4ccccc4n3C)c(C)oc2c(CN(CC)CC)c1O,-3.61%,–
CCCCSc1nnc(-c2ccc(C)cc2)n1C,-29.4%,–
CC(NC(=O)C1(C)CC1(Br)Br)C(C)(C)C (stereo unspecified),4.92%,–
CC1(C)O[C@H]2C[C@@H]3[C@H]4CCC5=CC(=O)CC[C@@]5(C)[C@]4(F)[C@@H](O)C[C@@]3(C)[C@@]2(C(=O)CCl)O1,-10.6% [at 25.6 µM],–
COc1ccc(C(=O)N/N=C/c2cccc3cccnc23)cc1,-11.4%,–
O=C(NN=C1C2CC3CC(C2)CC1C3)c1ccncc1,10%,–
COc1cccc(N2CCN(C(=S)Nc3cccc(C)c3)CC2)c1,-10.1%,–
Cc1ccc2c(C)nc(Nc3nc(CSc4nc5ccccc5[nH]4)cc(=O)[nH]3)nc2c1,–,3.55 µM (active)
C/C(=N\NC(=O)c1ccncc1)c1ccc2ccccc2c1O,-2.13% [at 11.4 µM],–
COc1ccc(N2CCN(C(=S)Nc3cccc(C)c3)CC2)cc1,7.47%,–
O=C(OCc1nc2ccccc2s1)c1ccc(Br)s1,-15.7%,–
COc1cc(OC)cc(C(=O)Nc2ccccc2C(=O)N2CCCC2)c1,-4.71%,–
COc1nc(Cl)nc(Cl)c1Cl (tested in a mixture with another compound),10.4% [at 11.4 µM],–
O=S(=O)(c1ccc(F)cc1)N1CCCC(CO)C1 (stereo unspecified),2.41%,–
CC(=O)c1cc(C#N)c(Oc2cccc(C(F)(F)F)c2)nc1C,-61.5%,–

SMILES,"activity, negative = inhibition",AC50
Cc1ccccc1N1CCN(S(=O)(=O)C[C@@]23CC[C@H](C[C@H]2NC(=O)[C@@H](N)CCS(C)(=O)=O)C3(C)C)CC1,–,inactive
COCCn1c(=O)c(C)nc2cncnc21,-17.4%,–
CC(C)=CCC/C(C)=C/CO/N=C1/C[C@@H](O)[C@@H](O)[C@@H]2[C@@H]3C(=O)N(C4CCCCC4)C(=O)[C@H]3CC[C@H]12,-9.81% [at 11.4 µM],–
Clc1ccccc1-c1nc(NCc2cccnc2)c2ccccc2n1,–,20 µM (active)
Cc1nnc(S(=O)(=O)c2ccc(N=Nc3c(N)nc(N)nc3N)cc2)s1,18% [at 11.4 µM],–
O=C(O)C1CC2(C1)CC(C(=O)O)C2 (stereo unspecified),10.8% [at 11.4 µM],–
COc1ccc(Oc2ncc3nc(-c4cn(C)c5ccccc45)c(=O)n(C)c3n2)cc1,0.352%,–
CNC(=S)Nc1ccc2nc(C)c(C)nc2c1,-6.39%,–
COC(=O)c1nn(-c2ccc(OC)cc2)c(=O)cc1Oc1cccc(Cl)c1,-27.2%,–
COc1ccc(C(=O)N2CCC3(CC2)CN(C(=O)NC(C)C)C3)cc1,-1.29%,–
CN1CCN([C@@H](c2ccccc2)c2ccc(Cl)cc2)CC1,–,2 µM (active)
CC(C)CN1CCC2(CC1)CCN(C(=O)c1ccncc1)CC2,–,3.98 µM (active)
Nc1ccc(C(=O)N/N=C/c2ccccc2)cc1,7.05%,–
Cc1ccc(CNC(=O)C2CCCN2C(=O)NCc2ccccc2)cc1 (stereo unspecified),-6.14%,–
COC(=O)c1nn(C23CC4CC(CC(C4)C2)C3)c2c1C(=O)N(c1ccc(F)cc1)C2=O,1.92%,–
CN1CCN(c2ncncc2-c2ccc(N(C)C)cc2)CC1,–,10 µM (active)
Cc1c(Cl)cccc1NC(=O)CC1NCCNC1=O (stereo unspecified),-1.15%,–
CCOC(=O)N1CCC(NC(=O)CCC(=O)N2CC(C)Oc3ccc(C)cc32)CC1 (stereo unspecified),-4.46%,–
Cc1ccc([N+](=O)[O-])cc1NC(=S)NC(=O)C(C)(C)C,13.5%,–
Cc1cc(Nc2ccccc2)nc(N)n1,–,11.2 µM (active)
Cc1ccccc1Oc1ncnc2oc(-c3ccccc3)cc12,-13.1%,–
C=CCn1c(-c2cccn(Cc3ccccc3)c2=O)n[nH]c1=S,4.47%,–
Cc1cccc(Cc2c(C)nc3nc(SCC(=O)NCc4ccco4)nn3c2C)c1,-28.1%,–
COc1ccc(-n2c(=O)c(-c3cccs3)nc3cncnc32)cc1,0.751%,–
CC[C@H](NC(=O)c1c(C)c(-c2ccccc2)nc2ccccc12)c1ccccc1,2.4%,–

# From PubChem BioAssay AID1851 (National Center for Advancing Translational Sciences (NCATS), 2009)
